Results on 13 compounds are retold here after PubChem BioAssay (Tox21).

Each structure is given as a SMILES string. Inconclusive results are not listed. The source made the active and inactive calls. Unless noted, calls follow the shape of the dose curve; as a rule, active = well fitted curve in the direction sought with a large enough effect in the repeat runs; inconclusive = weak or mixed curves; inactive = no such curve, though single readings can be large; an effect the other way counts as inactive or inconclusive.

A short description of assay [1]: qHTS assay to identify aromatase inhibitors - cell viability counter screen (AID 743084).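 Also: cells stimulated with testosterone during compound exposure; nearly all actives have a fitted effect of over 55% in size.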 A general note: Quantitative high-throughput screening tests each substance at several concentrations.
In assay [2] the target is Aryl hydrocarbon receptor (Homo sapiens) (UniProt P35869). As to the kind of experiment: qHTS assay to identify small molecule that activate the aryl hydrocarbon receptor (AhR) signaling pathway (AID 743085). Also: nearly all actives have a fitted effect of over 15% in size. Also: potency is read from the fitted curve at half-maximal effect.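 As to activation: HG2L7.5c1 human HepG2 liver cells with stably integrated DRE-driven firefly reporter; series mostly up to about 70 µM.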 The method, boiled down:
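Cell line HG2L7.5c1 (human hepatoma, 20× DRE-luc). Plated, 5 h 37C, compound/DMSO added, 24 h 37C. CellTiter-Fluor 30 min 37C → fluorescence; then ONE-Glo 30 min RT → luminescence.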

Assay [3] in a line: qHTS assay to identify small molecule that activate the aryl hydrocarbon receptor (AhR) signaling pathway - cell viability counter screen (AID 743086).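 Also: HepG2 liver cells carrying the AhR DRE luciferase reporter; series mostly up to about 70 µM; nearly all actives have a fitted effect of over 45% in size.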 The method, boiled down:
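HepG2-AhR-luc (HG2L7.5c1) cells, 4000/well, were preincubated 5 h at 37C, exposed to compound in qHTS format for 24 hr at 37C, then given CellTiter-Fluor for 30 min; viability was read as fluorescence in the reporter wells.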

In assay [4] the target is Peroxisome proliferator-activated receptor gamma (Homo sapiens) (UniProt P37231). As to the kind of experiment: qHTS assay to identify small molecule agonists of the peroxisome proliferator-activated receptor gamma (PPARg) signaling pathway (AID 743094; active = well fitted activation curve with a large enough effect in the signal ratio in the repeat runs, not every such curve was filed as active; the % refers to the signal ratio). In a few lines: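 Fluorescence-based beta-lactamase readout in HEK293H PPARg UAS-bla cells after 17 h compound exposure (37C) and 1 h B/G FRET substrate incubation at room temperature.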

A short description of assay [5]: qHTS assay to identify small molecule antagonists of the peroxisome proliferator-activated receptor gamma (PPARg) signaling pathway - cell viability counter screen (AID 743194). Also: nearly all actives have a fitted effect of over 55% in size. The method, boiled down:
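PPARg-UAS-bla HEK293H cells were plated, rested 5 h at 37 C, then treated with compounds plus rosiglitazone (50 nM final) for 17 h at 37 C; viability was then read by CellTiter-Glo luminescence after 30 min at room temperature.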

A short description of assay [6]: qHTS assay for small molecule agonists of the antioxidant response element (ARE) signaling pathway (AID 743202; active = well fitted activation curve with a large enough effect in the signal ratio in the repeat runs, not every such curve was filed as active; the % refers to the signal ratio). In a few lines: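 Following a 16 h, 37 C exposure of reporter HepG2 cells (ARE-driven beta-lactamase, 2,000 cells/well) to compounds, FRET substrate was applied for 2 h at room temperature and fluorescence intensity recorded.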
Assay [7] in a line: qHTS assay for small molecule agonists of the antioxidant response element (ARE) signaling pathway - cell viability counter screen (AID 743203; calls by dose curve; also: nearly all actives have a fitted effect of over 55% in size). The method, boiled down:
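Parallel cytotoxicity read-out for the ARE-bla screen: HepG2 reporter cells, 16 hrs with compounds, then CellTiter-Glo luminescence.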

Assay [8] is described as follows: qHTS assay for small molecule activators of the heat shock response signaling pathway - cell viability counter screen (AID 743209). Also: nearly all actives have a fitted effect of over 50% in size. The method, boiled down:
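To flag cytotoxic compounds, HSE-bla HeLa cells plated at 1500 cells/well were dosed for 5 h at 37 C, followed by the reporter FRET read and then CellTiter-Glo, with luminescence recorded 30 min after reagent addition.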

Assay [9] in a line: qHTS assay for small molecule activators of the heat shock response signaling pathway (AID 743210; active = well fitted activation curve with a large enough effect in the signal ratio in the repeat runs, with a control signal flat, not every such curve was filed as active; the % refers to the signal ratio; also: series mostly up to about 63 µM). In a few lines: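 Heat shock element–beta-lactamase HeLa reporter cells; qHTS with compounds for 5 h at 37 C; detection by FRET substrate fluorescence after 2.5 h at RT.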
A short description of assay [10]: qHTS assay to identify small molecule agonists of the peroxisome proliferator-activated receptor delta (PPARd) signaling pathway - cell viability counter screen (AID 743211). Also: nearly all actives have a fitted effect of over 55% in size. The method, boiled down:
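HEK293H PPARd-bla, 3000 cells/well; 5 h preincubation 37C/5% CO2; cpd in DMSO, 17 h 37C; B/G FRET substrate 2 h RT; CellTiter-Glo 30 min RT, luminescence.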

Assay [11] in a line: qHTS assay to identify small molecule antagonists of the peroxisome proliferator-activated receptor delta (PPARd) signaling pathway - cell viability counter screen (AID 743213). Also: nearly all actives have a fitted effect of over 50% in size. The method, boiled down:
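PPARd-bla HEK293H cells (3000/well) got compound plus 300 nM L165041 agonist for 17 h at 37 C. Viability in the same wells came from CellTiter-Glo luminescence after 30 min at room temperature.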

Assay [12] can be described thus: qHTS assay to identify small molecule agonists of the farnesoid-X-receptor (FXR) signaling pathway - cell viability counter screen (AID 743218). Also: nearly all actives have a fitted effect of over 45% in size. In a few lines: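 Same-well cytotoxicity check on FXR-UAS-bla HEK 293T cells: 5 h attachment, 16 h compound at 37 C, CellTiter-Glo luminescence read at room temperature after 30 min.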
For assay [13], the target named is Vitamin D3 receptor (Homo sapiens) (UniProt P11473). As to the kind of experiment: qHTS assay to identify small molecule agonists of the vitamin D receptor (VDR) signaling pathway (AID 743222; calls by dose curve). The method, boiled down:
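Using LiveBLAzer B/G FRET detection, agonism was scored in VDR-bla cells exposed overnight (16 h, 37C) to DMSO-dissolved compounds; substrate incubation was 2 h at room temperature.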

Assay [14] shares this target. Description: qHTS assay to identify small molecule antagonists of the vitamin D receptor (VDR) signaling pathway (AID 743223; active = well fitted inhibition curve with a large enough effect in the signal ratio in the repeat runs, not every such curve was filed as active; the % refers to the signal ratio). In a few lines: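 Antagonist mode uses 1alpha,25-dihydroxyvitamin D3 at 3 nM final as stimulus. VDR-bla cells receive compounds in DMSO, incubate 16 h at 37C, then a beta-lactamase FRET substrate for 2 h at room temperature before fluorescence measurement.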

Assay [15] concerns the target Peroxisome proliferator-activated receptor delta (Homo sapiens) (UniProt Q03181). Description: qHTS assay to identify small molecule agonists of the peroxisome proliferator-activated receptor delta (PPARd) signaling pathway (AID 743212; calls by dose curve). The method, boiled down: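 Beta-lactamase reporter read by fluorescence (LiveBLAzer B/G FRET, 2 h, room temperature). Test agents, in DMSO, incubated at 37 C with PPARd-bla HEK293H cells.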

The target is the same in assay [16]. As to the kind of experiment: qHTS assay to identify small molecule antagonists of the peroxisome proliferator-activated receptor delta (PPARd) signaling pathway (AID 743215; active = well fitted inhibition curve with a large enough effect in the signal ratio in the repeat runs, not every such curve was filed as active; the % refers to the signal ratio;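 also: cells stimulated with agonist L165041 at 300 nM final during compound exposure; series mostly up to about 62 µM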). In a few lines:
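Screen format: qHTS, antagonist mode. HEK293H PPARd-bla cells received compound and 300 nM L165041 (final), 17 h, 37 C. Beta-lactamase detected via FRET substrate fluorescence, 2 h, room temperature.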

The nature of assay [17]: qHTS assay to identify small molecule antagonists of the farnesoid-X-receptor (FXR) signaling pathway - cell viability counter screen (AID 743221; active = well fitted cell-killing curve with a large enough effect in the repeat runs, not every such curve was filed as active; also: nearly all actives have a fitted effect of over 50% in size). In a few lines:
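Luminescence from CellTiter-Glo measures cytotoxicity in GeneBLAzer FXR-UAS-bla HEK 293T cells. Cells were exposed to compounds with 50 uM chenodeoxycholic acid (final) for 16 h at 37 C, in wells also used for the reporter readout.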

Assay [18] has as its target Bile acid receptor (Homo sapiens) (UniProt Q96RI1). Description: qHTS assay to identify small molecule agonists of the farnesoid-X-receptor (FXR) signaling pathway (AID 743220; active = well fitted activation curve with a large enough effect in the signal ratio in the repeat runs, not every such curve was filed as active; the % refers to the signal ratio). The method, boiled down:
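FXR-UAS-bla HEK 293T cells carrying a UAS-driven beta-lactamase reporter were plated for 5 h at 37C/5% CO2, then exposed to DMSO-dissolved Tox21 10K compounds for 16 h at 37C. A LiveBLAzer B/G FRET substrate was loaded for 2 h at room temperature before fluorescence reading.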

For assay [19] the target is unchanged. Description: qHTS assay to identify small molecule antagonists of the farnesoid-X-receptor (FXR) signaling pathway (AID 743217; active = well fitted inhibition curve with a large enough effect in the signal ratio in the repeat runs, not every such curve was filed as active; the % refers to the signal ratio; also: potency is read from the fitted curve at half-maximal effect). In a few lines: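 Quantitative HTS, beta-lactamase reporter format: FXR-UAS-bla HEK 293T cells co-treated 16 h at 37 °C with compounds and 50 uM final chenodeoxycholic acid, then read by B/G FRET fluorescence.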
Assay [20] addresses Peroxisome proliferator-activated receptor gamma (Homo sapiens) (UniProt P37231). As to the kind of experiment: qHTS assay to identify small molecule antagonists of the peroxisome proliferator-activated receptor gamma (PPARg) signaling pathway (AID 743191; calls by dose curve; also: series mostly up to about 63 µM; nearly all actives have a fitted effect of over 30% in size). In a few lines:
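GeneBLAzer PPARg UAS-bla HEK293H cells carrying a UAS-driven beta-lactamase reporter were plated at 3000 cells/well, preincubated 5 h at 37C, then given compound for 17 h at 37C; LiveBLAzer B/G FRET substrate was read after 1 h at room temperature.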

Peroxisome proliferator-activated receptor delta (Homo sapiens), sequence (Q03181 whole entry, looked up): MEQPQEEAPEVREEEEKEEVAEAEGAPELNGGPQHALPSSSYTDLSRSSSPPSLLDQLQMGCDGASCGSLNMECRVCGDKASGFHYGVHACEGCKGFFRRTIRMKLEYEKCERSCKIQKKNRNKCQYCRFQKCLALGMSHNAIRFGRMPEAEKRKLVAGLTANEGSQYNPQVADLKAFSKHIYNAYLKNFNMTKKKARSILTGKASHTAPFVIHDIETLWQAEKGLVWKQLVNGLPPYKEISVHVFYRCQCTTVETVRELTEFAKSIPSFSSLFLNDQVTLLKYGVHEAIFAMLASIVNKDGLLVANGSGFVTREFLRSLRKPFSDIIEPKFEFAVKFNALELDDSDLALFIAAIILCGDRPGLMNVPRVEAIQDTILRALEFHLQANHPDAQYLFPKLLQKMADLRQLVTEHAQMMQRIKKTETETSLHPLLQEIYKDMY
Vitamin D3 receptor (Homo sapiens), sequence (P11473 whole entry, looked up): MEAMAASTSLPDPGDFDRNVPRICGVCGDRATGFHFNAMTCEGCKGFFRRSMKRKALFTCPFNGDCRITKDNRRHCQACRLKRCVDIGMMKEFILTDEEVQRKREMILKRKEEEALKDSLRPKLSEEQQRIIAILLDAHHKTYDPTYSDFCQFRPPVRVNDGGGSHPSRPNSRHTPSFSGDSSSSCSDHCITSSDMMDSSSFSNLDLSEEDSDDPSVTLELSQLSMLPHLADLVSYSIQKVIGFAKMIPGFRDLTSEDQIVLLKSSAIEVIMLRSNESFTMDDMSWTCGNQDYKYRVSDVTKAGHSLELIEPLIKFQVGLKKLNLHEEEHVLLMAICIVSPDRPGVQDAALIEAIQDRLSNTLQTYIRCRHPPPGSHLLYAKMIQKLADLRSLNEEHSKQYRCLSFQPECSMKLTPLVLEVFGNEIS
Bile acid receptor (Homo sapiens), sequence (Q96RI1 whole entry, looked up): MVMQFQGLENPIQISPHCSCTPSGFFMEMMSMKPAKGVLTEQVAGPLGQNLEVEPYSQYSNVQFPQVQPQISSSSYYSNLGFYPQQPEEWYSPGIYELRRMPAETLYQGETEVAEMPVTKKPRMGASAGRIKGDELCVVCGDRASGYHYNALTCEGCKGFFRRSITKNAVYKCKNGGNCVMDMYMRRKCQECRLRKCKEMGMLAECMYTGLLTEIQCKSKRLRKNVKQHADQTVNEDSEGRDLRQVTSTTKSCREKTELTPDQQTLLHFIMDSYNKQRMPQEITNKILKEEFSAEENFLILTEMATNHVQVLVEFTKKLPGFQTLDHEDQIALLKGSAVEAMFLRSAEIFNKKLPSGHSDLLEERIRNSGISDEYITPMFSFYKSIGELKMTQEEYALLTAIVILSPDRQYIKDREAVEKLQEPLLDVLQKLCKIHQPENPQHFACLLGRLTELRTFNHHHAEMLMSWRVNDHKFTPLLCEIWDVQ
Peroxisome proliferator-activated receptor gamma (Homo sapiens), sequence (P37231 whole entry, looked up): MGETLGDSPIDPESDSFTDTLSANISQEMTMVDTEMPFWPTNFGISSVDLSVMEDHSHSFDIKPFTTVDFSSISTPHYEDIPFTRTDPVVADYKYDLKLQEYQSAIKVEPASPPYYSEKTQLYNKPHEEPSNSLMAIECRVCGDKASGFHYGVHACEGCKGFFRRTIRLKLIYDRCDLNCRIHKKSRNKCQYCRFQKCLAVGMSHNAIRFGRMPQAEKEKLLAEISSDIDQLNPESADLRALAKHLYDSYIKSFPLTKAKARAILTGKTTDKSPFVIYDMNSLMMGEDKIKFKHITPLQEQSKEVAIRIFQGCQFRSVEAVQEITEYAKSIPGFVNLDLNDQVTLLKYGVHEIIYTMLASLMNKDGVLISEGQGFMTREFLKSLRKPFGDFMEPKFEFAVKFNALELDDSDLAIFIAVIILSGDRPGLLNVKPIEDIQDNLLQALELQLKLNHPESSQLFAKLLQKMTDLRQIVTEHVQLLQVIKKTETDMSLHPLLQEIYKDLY
Aryl hydrocarbon receptor (Homo sapiens), sequence (P35869 whole entry, looked up): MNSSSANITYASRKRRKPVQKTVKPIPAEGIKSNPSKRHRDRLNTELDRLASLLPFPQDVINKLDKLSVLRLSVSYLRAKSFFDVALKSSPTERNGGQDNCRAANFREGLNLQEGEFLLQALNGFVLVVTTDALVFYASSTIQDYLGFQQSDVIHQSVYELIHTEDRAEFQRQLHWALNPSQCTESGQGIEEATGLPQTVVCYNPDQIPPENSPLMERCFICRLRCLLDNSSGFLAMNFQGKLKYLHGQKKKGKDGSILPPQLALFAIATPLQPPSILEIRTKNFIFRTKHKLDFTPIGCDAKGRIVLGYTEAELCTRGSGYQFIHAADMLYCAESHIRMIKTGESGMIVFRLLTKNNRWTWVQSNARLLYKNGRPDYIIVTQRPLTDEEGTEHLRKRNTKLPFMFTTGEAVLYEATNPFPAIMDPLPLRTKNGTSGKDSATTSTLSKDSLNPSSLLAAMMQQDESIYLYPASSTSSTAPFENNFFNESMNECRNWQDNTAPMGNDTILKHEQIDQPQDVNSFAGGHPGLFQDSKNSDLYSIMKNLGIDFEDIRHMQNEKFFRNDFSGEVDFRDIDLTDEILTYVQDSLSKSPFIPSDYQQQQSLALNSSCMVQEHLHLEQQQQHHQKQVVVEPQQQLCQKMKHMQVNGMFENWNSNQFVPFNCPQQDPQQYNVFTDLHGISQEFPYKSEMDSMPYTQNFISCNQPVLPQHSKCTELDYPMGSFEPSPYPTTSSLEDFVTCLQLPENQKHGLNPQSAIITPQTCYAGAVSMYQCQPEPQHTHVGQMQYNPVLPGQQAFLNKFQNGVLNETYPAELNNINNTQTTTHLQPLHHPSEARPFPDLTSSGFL

As to `COC(=O)c1ccc(I)cc1S(=O)(=O)NC(=O)Nc1nc(C)nc(OC)n1`, the Potency result in assay [1], in assay [2], in assay [3], in [4], in [5] and in assay [6] was “inactive” in each case. Further, the Potency entry in [7], in [8], in assay [9], in assay [10], in assay [11] and in [12] was “inactive” each time. Moreover, the Potency result in assay [13] was “inactive”. The call in assay [14] was inactive.
Turning to `CN1CCN(C(c2ccccc2)c2ccccc2)CC1`, the Potency entry in [1], in assay [2], in [3], in assay [4], in [5] and in assay [6] was “inactive” each time. Moreover, the Potency result in assay [7], in [8], in [9], in [10], in assay [15] and in assay [11] was “inactive” throughout. In addition, the Potency entry in assay [16], in assay [17] and in assay [13] was “inactive” throughout. Besides, the result in [14] was inactive.
Take `C=C(C)C(=O)OCCOCC`: the Potency result in assay [1], in [2], in [3], in assay [4], in assay [5] and in assay [6] was “inactive” each time. In addition, the Potency entry in [7], in [8], in assay [9], in [10], in assay [15] and in assay [11] was “inactive” in each case. The Potency result in assay [16] and in assay [17] was “inactive” throughout.
As for `CCOC(=O)c1cccnc1`, the Potency result in assay [1], in [2], in [3], in [4], in assay [5] and in [6] was “inactive” each time. The Potency result in [7], in [9], in [15], in assay [11], in assay [16] and in assay [17] was “inactive” each time.
Regarding `C1CCCNCCC1`, the Potency result in assay [1], in assay [2], in [3], in assay [4], in assay [5] and in [6] was “inactive” in each case. Further, the Potency entry in assay [7], in assay [9], in assay [10], in assay [12] and in assay [13] was “inactive” throughout.
Consider `O=CC1CC=CCC1` (stereo unspecified), for which the Potency result in assay [1], in [2], in [3], in assay [4], in assay [5] and in [6] was “inactive” each time. Moreover, the Potency entry in assay [7], in assay [8], in assay [9], in [10], in assay [15] and in [16] was “inactive” in each case. Further, the Potency entry in assay [12], in assay [18], in [17] and in assay [13] was “inactive” in each case. The compound was classed as inactive in assay [14].
`N=c1ccn2c(n1)O[C@H]1[C@H](O)[C@@H](CO)O[C@H]12`: the Potency result in [1], in assay [2], in assay [3], in assay [4], in assay [5] and in [7] was “inactive” throughout. For the same compound, the Potency result in assay [8], in assay [9], in [10], in [11], in assay [17] and in [13] was “inactive” each time. Further, in assay [14], the outcome was inactive.
With `COc1ccc(-c2nc3ccc(C4=NNC(=O)CC4C)cc3[nH]2)cc1` (stereo unspecified), the Potency result in [1], in [3], in assay [4], in assay [5], in assay [6] and in [7] was “inactive” in each case. In addition, the Potency entry in assay [8], in assay [9], in assay [15], in [18], in [17] and in assay [13] was “inactive” throughout. For the same compound, the Potency is 11.9 µM (active) in assay [2] and 29.8 µM (active) in assay [19]. The compound was classed as inactive in assay [14].
With `O=[N+]([O-])c1cccc(S(=O)(=O)O)c1`, the Potency entry in assay [1], in [2], in assay [3], in assay [4], in assay [20] and in assay [7] was “inactive” each time. Besides, the Potency result in [8], in assay [10], in assay [15], in assay [11], in assay [16] and in assay [17] was “inactive” in each case. Moreover, the Potency result in assay [13] was “inactive”. Moreover, the outcome in [14] was inactive.
On to `CCOC(=O)C(F)(F)F`, for which the Potency result in [1], in assay [2], in assay [3], in assay [4], in assay [5] and in [7] was “inactive” in each case. The Potency result in assay [8], in [9], in assay [10], in assay [15], in assay [11] and in assay [16] was “inactive” in each case. Moreover, the Potency entry in assay [12], in [18], in assay [17] and in assay [13] was “inactive” throughout. In addition, the call in assay [14] was inactive.
In the case of `O=P(O)(OCc1ccccc1)OCc1ccccc1`, the Potency result in assay [1], in assay [2], in [3], in [4], in assay [5] and in assay [7] was “inactive” each time. The Potency entry in assay [8], in assay [9], in assay [10], in [12], in [18] and in [17] was “inactive” each time. Further, the Potency result in [13] is “inactive”. Further, the result in assay [14] was inactive.
Turning to `CC(=O)c1ccc2c(c1)N(CCCN(C)C)c1ccccc1S2`, the Potency result in assay [1], in assay [2], in assay [3], in assay [4], in assay [20] and in assay [7] was “inactive” in each case. The Potency result in [8], in assay [15], in assay [11] and in assay [16] was “inactive” each time.
Regarding `Nc1ncn([C@H]2C[C@H](O)[C@@H](CO)O2)c(=O)n1`, the Potency entry in [1], in assay [2], in assay [3], in assay [4], in [5] and in [6] was “inactive” in each case. Moreover, the Potency entry in [7], in assay [8], in [10], in [11], in [12] and in assay [18] was “inactive” throughout. Also, in [13], the Potency entry is “inactive”. The call in assay [14] was inactive.
